# The list is not random: actives were taken first. Their share in the collection is about 0.93%.
# PTHR1 agonist – agonists of human PTHR1 parathyroid hormone receptor; Q03431; HEK293 GP2 PTHR1 cells, GloSensor cAMP luminescence, 1 h; Potency, µM (titrated, usually from 115 µM), actives largely listed as activators; 0.075% of 410,000 active; note: nearly all actives have a fitted effect of over 55% in size
#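 HEK-293-derived GP2 cells expressing PTHR1 and a GloSensor cAMP reporter, 3,000/well, plated overnight, given luciferin plus IBMX (each 0.5 mM as added) for 1 h at 37 °C, then compound for 1 h at 37 °C. Luminescence was read after 15 min at room temperature.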
# GLP1R cytotox – cytotoxicity in counter-screen for GLP-1R inverse agonists | HEK293 cAMP-luciferase reporter cells, luminescence, 24 h | Potency, µM (doses to about 38.3 µM), hits mostly inhibitors | 0.13% of 410,000 active;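 note: loss of luciferase light is scored as toxicity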
#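 Here, cytotoxicity is scored as loss of luminescence. The MLSMR collection was tested on cells seeded in medium containing 10% Nu serum, with a 24 hr compound exposure preceded by 12 hours of culture.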
# TRPML1 ag – human mucolipin-1 channel agonism; activation, % (concentration not given with the values); AID 624414; TRPML1-expressing cells, Ca2+ dye fluorescence, FDSS; 0.12% of 410,000 active; Q9GZU1; in the data active = activation above about 50%; inconclusive = mostly about 30% to 49%
# Target sequence (Q9GZU1 whole entry, looked up): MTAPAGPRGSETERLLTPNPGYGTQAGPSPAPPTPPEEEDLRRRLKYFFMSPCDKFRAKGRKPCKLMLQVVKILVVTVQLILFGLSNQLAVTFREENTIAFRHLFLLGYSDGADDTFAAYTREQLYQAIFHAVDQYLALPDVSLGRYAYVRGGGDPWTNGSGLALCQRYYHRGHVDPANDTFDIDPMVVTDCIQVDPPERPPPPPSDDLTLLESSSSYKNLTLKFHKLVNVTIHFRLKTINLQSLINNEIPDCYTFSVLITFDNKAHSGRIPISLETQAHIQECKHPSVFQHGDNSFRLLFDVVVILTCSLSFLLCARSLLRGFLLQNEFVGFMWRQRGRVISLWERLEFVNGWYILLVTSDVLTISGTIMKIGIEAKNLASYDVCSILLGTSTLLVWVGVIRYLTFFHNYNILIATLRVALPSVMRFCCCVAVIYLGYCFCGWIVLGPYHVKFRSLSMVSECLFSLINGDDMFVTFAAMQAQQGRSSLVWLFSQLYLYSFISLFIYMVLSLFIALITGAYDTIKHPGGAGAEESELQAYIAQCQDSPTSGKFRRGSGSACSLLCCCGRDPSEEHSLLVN
#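 Cells: TRPML1-DL, 1X Tet inducer, ~16 h at 37 degrees C/5% CO2. Dye: ABD Ca8 no-wash + quencher, 45-90 min RT. Read: 10 s baseline, compound add, 110 s agonist phase; 54-4 EC80 (4uM final), 110 s antagonist phase.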
# TRHR PAM – allosteric enhancers of human TRH receptor; enhancement, % at 2 µM; 0.66% of 360,000 active; TRHR cells, fluo-8 calcium fluorescence, EC20 TRH enhancement; P34981; in the data active = enhancement above about 30%
#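 TRHR-expressing cells loaded with fluo-8 calcium dye were read kinetically (ex 480/em 530) during compound addition, then stimulated with an EC20 of TRH (10 nM final). Enhancement of the Gq-mediated intracellular calcium response was scored.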
# TRPML1 blocker – inhibitors of human TRPML1 channel; 0.02% of 390,000 active; activity change, negative = inhibition, % (no concentration beside the values); AID 624415; Q9GZU1; TRPML1-inducible cells, Ca2+ dye fluorescence, FDSS; hits give low values; inhibition of EC80 agonist-evoked calcium signal; in the data active = activity change below about -50%; inconclusive = between about -30% and that limit;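 note: stimulus is agonist 54-4 at its EC80 concentration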
#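 Tet-induced TRPML1-DL cells loaded with Ca8 no-wash calcium dye were read kinetically on FDSS. Compound addition was followed by EC80 agonist 54-4 (4 uM final); inhibition was read over 110 s.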
# TRHR ag – agonists of human TRH receptor. P34981. TRHR cells, calcium flux fluo-8, FDSS agonist mode. activation, % at 2 µM. 0.18% of 360,000 active; in the data active = activation above about 30%
#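 TRHR-expressing cells, plated overnight in medium with 10% serum, were loaded with fluo-8 calcium dye at room temperature. After a 10 s baseline, library compound was pin-added and calcium release was recorded kinetically (ex 480/em 530) as agonist response.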
# A number is an active result; i = inactive; ? = inconclusive; nt = no result shown; [ ] = remark or other dose. Unless noted, calls come from the whole dose curve; as a rule, active = well fitted curve in the direction sought with a large enough effect; inconclusive = small, poorly fitted or top-dose-only effect, or another doubt; inactive = no such curve, though single readings can be large; an effect the other way counts as inactive or inconclusive.
SMILES,PTHR1 agonist,GLP1R cytotox,TRPML1 ag,TRHR PAM,TRPML1 blocker,TRHR ag
Cc1cc(C)c2cccnc2c1O,nt,nt,i,nt,nt,nt
CCOc1cccc(NC(=O)C2CC(=O)N(CC)C(=Nc3ccc(F)cc3)S2)c1 (centres undefined),i,i,i,i,i,i
CC(=O)Nc1ccc(/C=N/N2C(=O)NC(C)(c3ccc(OC(F)F)cc3)C2=O)cc1 (centres undefined),i,i,50.0,i,i,i
Cc1ccnc2c1ccc1cccnc12,i,1.6µM,i,i,i,i
O=C(NC(NC(=S)Nc1c(Cl)cccc1Cl)C(Cl)(Cl)Cl)c1cccc([N+](=O)[O-])c1 (centres undefined),i,13µM,i,i,i,i
O=C(NC(N1CCOCC1)C(Cl)(Cl)Cl)c1ccco1 (centres undefined),i,i,i,i,i,i
Cc1ccc(NC(=O)c2sc3nc(-c4cccs4)ccc3c2N)cc1F,i,i,i,i,i,i
Cc1nnnn1/C(=C\c1ccccc1)C(=O)OCC(=O)NC(C)(C)C,i,?,i,33,i,i
CC1CCN(c2ccc(NC(=O)Cc3ccccc3)cc2)CC1,i,i,i,i,-50.9,i
O=C1/C(=C\c2cc(Cl)c(O)c(Cl)c2)SC(=S)N1Cc1ccccc1,i,i,109,i,i,188
Cn1c2cc(C#N)sc2c2cnn(Cc3ccccc3F)c(=O)c21,nt,nt,nt,i,nt,i
COC(=O)c1cc(NCc2c(F)cccc2Cl)ccc1N1CCOCC1,2.51µM,i,i,i,i,i
CN(C)c1ccc(/C=C/c2nc3ccccc3s2)c(Cl)c1,nt,nt,i,nt,nt,nt
N#Cc1nc(Nc2cccc3ccccc23)nc(NC2CCCC2)n1,nt,nt,nt,i,nt,i
O=C(CCS(=O)(=O)Cc1ccc(Cl)cc1)NCCCN1CCN(c2ccccc2F)CC1,i,i,i,33,i,i
Cc1ccc(C(=O)Nc2cccc(-c3nc4ccccc4o3)c2)c(Cl)c1,i,i,i,i,i,i
CCc1ccc2oc(-c3cc(NC(=O)COc4ccc(C)cc4)ccc3O)nc2c1,nt,nt,i,nt,nt,nt
Cc1cc(-c2nnco2)c(C)n1-c1ccc(F)cc1,7.08µM,i,i,i,i,i
CCOc1ccc2cc(C#N)c(SCC(=O)OCc3ccccc3)nc2c1,nt,nt,i,nt,nt,nt
Cc1cc(C)c(N)c(C(=O)O)c1,i,i,i,38,i,i
CCOC(=O)C1=C(C)NC2=C(C(=O)CCC2)C1c1ccc(O)c(OCC)c1 (centres undefined),i,?,i,34,i,i
O=C(C[N+]12CN3CN(CN(C3)C1)C2)c1ccc(Br)cc1,nt,nt,i,nt,nt,nt
CC(NC(=O)/C(C#N)=C/c1ccc(C(=O)O)cc1)c1ccccc1 (centres undefined),i,i,i,i,i,i
CN(CC(=O)O)c1ccc(/C=C2\C=Cc3ccccc32)cc1,nt,nt,i,nt,nt,nt
CCOC(=O)c1c(C)[nH]sc1=S,i,i,i,33.4,i,i
SMILES,PTHR1 agonist,GLP1R cytotox,TRPML1 ag,TRHR PAM,TRPML1 blocker,TRHR ag
O=C(O)[C@H]1CCCC[C@H]1C(=O)Nc1ccc(Nc2ccccc2)cc1,i,i,i,i,i,i
Cn1cc(C2=C(c3ccc(Cl)cc3Cl)C(=O)NC2=O)c2ccccc21,i,i,i,i,i,47.9
O=C(CNC(=O)c1ccncc1)OC(C(=O)Nc1cc(C(F)(F)F)ccc1Cl)c1ccccc1 (centres undefined),nt,nt,nt,i,nt,i
COc1ccc(/C=C(\C)C(=O)NO)cc1,nt,nt,i,nt,nt,nt
CCOc1ccc(NS(=O)(=O)c2ccc(NC(=S)NC(=O)CC(C)C)cc2)cc1,i,?,i,32.1,i,i
Cc1[nH]nc2c1C(c1ccc(-c3ccc(Cl)cc3)o1)C(C#N)=C(N)O2 (centres undefined),i,?,i,31.0,i,i
COc1ccc(S(=O)(=O)Nc2ccc3ccccc3c2)cc1C,i,i,i,i,i,i
CC(=O)Nc1ccc(NC(=O)c2ccc(-c3ccccc3Cl)o2)cc1,i,i,i,33,i,i
O=S(=O)(c1ccc2c(c1)OCCO2)N1CCN(S(=O)(=O)c2c(F)ccc(O)c2F)CC1,nt,nt,nt,i,nt,i
COc1ccc(CC(=O)OCC(=O)NC(=O)NC2CCCC2)cc1,i,i,i,i,i,i
O=C(C[n+]1csc2ccccc21)c1cccc([N+](=O)[O-])c1,nt,nt,i,nt,nt,nt
